Our source for the Potency values is PubChem BioAssay (Tox21).

Values joined by “and” are separate entries in the source; they are usually repeats but may differ in a detail not shown here. Equal entries are not always repeated. Inconclusive results are not listed. Where a call stands in place of a potency, no number is given. Some structures have more than one record in an assay (separate samples or runs), and their calls can disagree. Active and inactive are the calls of the source. The call rests on the fitted dose curve; in most records, active means well fitted curve in the direction sought with a large enough effect in the repeat runs; inconclusive means weak or mixed curves; inactive means no such curve, though single readings can be large; an effect the other way counts as inactive or inconclusive.
Potency means the concentration at half of the fitted maximal effect.

One assay can be described thus: A CellTox Green Cytotoxicity Assay to monitor cytotoxicity in HEK293 cells - 40 hour (AID 1224871). Further: nearly all actives have a fitted effect of over 45% in size. Particulars: CellTox Green fluorescence; series mostly up to 76.8 µM. Put shortly: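 Homogeneous no-lysis format: HEK293 cell suspension mixed with CellTox Green reagent, seeded, incubated 5 h at 37 C/5% CO2, then dosed by pintool with compound in DMSO.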
`CCCCCCCCCCCCCCCCCCn1cc[n+](C)c1`: the Potency is 19.4 µM (active).

With `COC[C@H](C)N(C(=O)CCl)c1c(C)csc1C`, the Potency result was “inactive”.

Regarding `C[C@H]1CC[C@@H]2[C@@H](C)[C@H]3[C@H](C[C@H]4[C@@H]5CC=C6CC(O[C@@H]7O[C@H](CO)[C@H](O)[C@H](O[C@@H]8O[C@H](CO)[C@@H](O)[C@H](O)[C@H]8O)[C@H]7O[C@H]7O[C@@H](C)[C@H](O)[C@@H](O)[C@H]7O)CC[C@]6(C)[C@H]5CC[C@]34C)N2C1` (stereo partly specified), the Potency is 7.14 µM (active).

Regarding `Cc1cc(C)cc(OP(=O)(Oc2cc(C)cc(C)c2)Oc2cc(C)cc(C)c2)c1`, the Potency entry was “inactive”.

With `Cc1ccc(C(=O)Cl)cc1`, the Potency result was “inactive”.

In the case of `COP(N)(=S)OC`, the Potency result is “inactive”.

Regarding `NNC(=O)c1ccccc1`, the Potency result was “inactive”.

Take `CCN`: the Potency result is “inactive”.

Consider `N#Cc1ccccc1N`, for which the Potency entry is “inactive”.

As to `CN(CCCC(O)c1cccnc1)N=O` (stereo unspecified), the Potency entry is “inactive”.

With `S=C=Nc1cccc2ccccc12`, the Potency result was “inactive”.

In the case of `O=C(CCCN1CCC2(CC1)C(=O)NCN2c1ccccc1)c1ccc(F)cc1`, the Potency is 19 µM (active).

Regarding `CC(C)(C)OO`, the Potency result was “inactive”.

As to `C[C@]12CC[C@@H]3c4ccc(OC(=O)N(CCCl)CCCl)cc4CC[C@H]3[C@@H]1CC[C@@H]2O`, the Potency entry is “inactive”.

For the molecule `ClCCN1CCOCC1`, the Potency entry was “inactive”.

With `[Hg+2].[I-].[I-]`, the Potency is 21.9 µM (active).

For the molecule `Cl/C=C\CCl`, the Potency entry is “inactive”.

In the case of `CC(O)C#N` (stereo unspecified), the Potency entry was “inactive”.

`c1ccc(OCC2CO2)cc1` (stereo unspecified): the Potency entry is “inactive”.

On to `ClC1=C(Cl)[C@]2(Cl)[C@@H]3[C@@H]4C[C@@H]([C@H]5O[C@@H]45)[C@@H]3[C@@]1(Cl)C2(Cl)Cl`, for which the Potency was 51.9 µM (active).

Consider `CCOCCOC(C)=O`, for which the Potency entry is “inactive”.

Take `CCC[CH2][Sn]([CH2]CCC)([CH2]CCC)[O]C(=O)c1ccccc1`: the Potency is 0.692 µM (active).

For `CCCCCCCCCCBr`, the Potency entry was “inactive”.

As to `Oc1ccc(I)cc1`, the Potency entry was “inactive”.

As for `O=c1[nH]c2ccccc2n1CCCN1CCC(n2c(=O)[nH]c3cc(Cl)ccc32)CC1`, the Potency result was “inactive”.

On to `Cc1cc(Cl)ccc1O[C@H](C)C(=O)O`, for which the Potency result was “inactive”.

For `CCCCCCCCCCCCCN1CC(C)OC(C)C1` (stereo unspecified), the Potency entry was “inactive”.

As for `O=c1ssc(Cl)c1Cl`, the Potency is 21.9 µM (active).

Take `C[C@@H](Oc1ccc(Cl)cc1Cl)C(=O)O`: the Potency entry is “inactive”.

Consider `COP(=O)(CCC(=O)NCO)OC`, for which the Potency result was “inactive”.

Turning to `C=COCCCl`, the Potency entry is “inactive”.

For the molecule `CNC(C)Cc1ccc2c(c1)OCO2` (stereo unspecified), the Potency entry is “inactive”.

As for `CCCSP(=O)(OCC)SCCC`, the Potency result was “inactive”.

On to `CCS(=O)(=O)c1cccnc1S(=O)(=O)NC(=O)Nc1nc(OC)cc(OC)n1`, for which the Potency entry was “inactive”.

As for `CCCCCCCCCCCCCCCC[N+](C)(C)C`, the Potency is 23.7 µM (active) and 43.6 µM (active) and 23.9 µM (active).

Take `O=c1[nH]c2ccccc2n1C1CCN(CCCC(c2ccc(F)cc2)c2ccc(F)cc2)CC1`: the Potency was 49 µM (active) and inactive.

On to `CCOP(=S)(OCC)SCS(=O)(=O)C(C)(C)C`, for which the Potency result was “inactive”.

As for `CC(=O)Nc1ccc2c(c1)Cc1ccccc1-2`, the Potency entry was “inactive”.

A further assay in a line: qHTS RealTime-Glo MT Cell Viability Assay in HEK293 cells - 16 hour (AID 1224872). Further: nearly all actives have a fitted effect of over 50% in size. Particulars: RealTime-Glo luminescence; series mostly up to 76.8 µM. Put shortly:
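Reads taken at 0, 8, 16, 24, 32 and 40 h from the same wells. HEK293 cells (600/well) carried RealTime-Glo reagents from seeding, with compound added after a 5 h settle at 37 C.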
On the technique in general: In qHTS, concentration-response curves come from the screen itself.
In the case of `CCCCCCCCCCCCCCCCCCn1cc[n+](C)c1`, the Potency was 24.4 µM (active).

Regarding `COC[C@H](C)N(C(=O)CCl)c1c(C)csc1C`, the Potency entry was “inactive”.

`C[C@H]1CC[C@@H]2[C@@H](C)[C@H]3[C@H](C[C@H]4[C@@H]5CC=C6CC(O[C@@H]7O[C@H](CO)[C@H](O)[C@H](O[C@@H]8O[C@H](CO)[C@@H](O)[C@H](O)[C@H]8O)[C@H]7O[C@H]7O[C@@H](C)[C@H](O)[C@@H](O)[C@H]7O)CC[C@]6(C)[C@H]5CC[C@]34C)N2C1` (stereo partly specified): the Potency is 12.7 µM (active).

As for `Cc1cc(C)cc(OP(=O)(Oc2cc(C)cc(C)c2)Oc2cc(C)cc(C)c2)c1`, the Potency entry was “inactive”.

As for `Cc1ccc(C(=O)Cl)cc1`, the Potency entry is “inactive”.

In the case of `COP(N)(=S)OC`, the Potency result was “inactive”.

`NNC(=O)c1ccccc1`: the Potency result is “inactive”.

Regarding `CCN`, the Potency result is “inactive”.

Regarding `N#Cc1ccccc1N`, the Potency result was “inactive”.

Take `CN(CCCC(O)c1cccnc1)N=O` (stereo unspecified): the Potency result was “inactive”.

With `S=C=Nc1cccc2ccccc12`, the Potency entry was “inactive”.

As for `O=C(CCCN1CCC2(CC1)C(=O)NCN2c1ccccc1)c1ccc(F)cc1`, the Potency is 6.74 µM (active).

On to `CC(C)(C)OO`, for which the Potency result was “inactive”.

Take `C[C@]12CC[C@@H]3c4ccc(OC(=O)N(CCCl)CCCl)cc4CC[C@H]3[C@@H]1CC[C@@H]2O`: the Potency result is “inactive”.

In the case of `ClCCN1CCOCC1`, the Potency result is “inactive”.

Consider `[Hg+2].[I-].[I-]`, for which the Potency is 3.47 µM (active).

Regarding `Cl/C=C\CCl`, the Potency entry was “inactive”.

On to `CC(O)C#N` (stereo unspecified), for which the Potency entry was “inactive”.

With `c1ccc(OCC2CO2)cc1` (stereo unspecified), the Potency entry was “inactive”.

With `ClC1=C(Cl)[C@]2(Cl)[C@@H]3[C@@H]4C[C@@H]([C@H]5O[C@@H]45)[C@@H]3[C@@]1(Cl)C2(Cl)Cl`, the Potency was 21.9 µM (active).

Consider `CCOCCOC(C)=O`, for which the Potency result was “inactive”.

Take `CCC[CH2][Sn]([CH2]CCC)([CH2]CCC)[O]C(=O)c1ccccc1`: the Potency is 0.436 µM (active).

Take `CCCCCCCCCCBr`: the Potency result is “inactive”.

For `Oc1ccc(I)cc1`, the Potency entry is “inactive”.

As for `O=c1[nH]c2ccccc2n1CCCN1CCC(n2c(=O)[nH]c3cc(Cl)ccc32)CC1`, the Potency was 9.52 µM (active).

With `Cc1cc(Cl)ccc1O[C@H](C)C(=O)O`, the Potency result was “inactive”.

As for `CCCCCCCCCCCCCN1CC(C)OC(C)C1` (stereo unspecified), the Potency result was “inactive”.

On to `O=c1ssc(Cl)c1Cl`, for which the Potency is 17.4 µM (active).

Consider `C[C@@H](Oc1ccc(Cl)cc1Cl)C(=O)O`, for which the Potency result is “inactive”.

Consider `COP(=O)(CCC(=O)NCO)OC`, for which the Potency entry was “inactive”.

In the case of `C=COCCCl`, the Potency result was “inactive”.

With `CNC(C)Cc1ccc2c(c1)OCO2` (stereo unspecified), the Potency entry is “inactive”.

Take `CCCSP(=O)(OCC)SCCC`: the Potency result was “inactive”.

`CCS(=O)(=O)c1cccnc1S(=O)(=O)NC(=O)Nc1nc(OC)cc(OC)n1`: the Potency result was “inactive”.

For the molecule `CCCCCCCCCCCCCCCC[N+](C)(C)C`, the Potency is 10.6 µM (active) and 21.9 µM (active).

Consider `O=c1[nH]c2ccccc2n1C1CCN(CCCC(c2ccc(F)cc2)c2ccc(F)cc2)CC1`, for which the Potency was 13.8 µM (active) and 19 µM (active).

Regarding `CCOP(=S)(OCC)SCS(=O)(=O)C(C)(C)C`, the Potency result is “inactive”.

As to `CC(=O)Nc1ccc2c(c1)Cc1ccccc1-2`, the Potency result was “inactive”.
